The text below walks through data of PubChem BioAssay (NCATS).

Values without a mark were called inactive. Inconclusive results are not listed. Calls of active or inactive are those of the source. Calls follow the shape of the dose curve; as a rule, active = well fitted curve in the direction sought with a large enough effect; inconclusive = small, poorly fitted or top-dose-only effect, or another doubt; inactive = no such curve, though single readings can be large; an effect the other way counts as inactive or inconclusive.

Test [1] concerns the target Phospholipid hydroperoxide glutathione peroxidase GPX4 (Homo sapiens) (UniProt P36969). The test is described as follows: Primary qHTS Assay for Inhibitors of Recombinant Selenoprotein Glutathione Peroxidase 4 (GPX4) (AID 1845192). Also: % is scaled to controls: 0 for no effect and ±100 for the full control effect; nearly all actives have a fitted effect of over 65% in size. The conditions noted are these: recombinant GPX4, GR-coupled NADPH fluorescence, 15 min; series mostly up to 27.8 µM. The procedure, abridged:
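GR-coupled assay: recombinant GPX4 preincubated 30 min with compound at room temperature; final 200 nM GPX4, 1 mM GSH, 0.5 mM cumene hydroperoxide, 0.5 mM NADPH, 100 nM GR, 0.01% BSA, pH 7.5 Tris. NADPH fluorescence (340/450 nm) read at 0 and 15 min.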
A general note: In qHTS, concentration-response curves come from the screen itself.

Test [2] concerns the target Luciferin 4-monooxygenase (Photinus pyralis) (UniProt P08659). Kind of test: Primary firefly luciferase (FLuc) qHTS assay for identification of artifact compounds. (AID 1845220). Also: nearly all actives have a fitted effect of over 60% in size. Also: potency is read from the fitted curve at half-maximal effect.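 As to activity change, negative = inhibition: plate controls were DMSO vehicle for no effect and no enzyme for full effect.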 The conditions noted are these: purified firefly luciferase, luminescence, 5 min; series mostly up to 54.1 µM. In a few lines:
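D-luciferin and ATP (10 uM each, final) in Tris acetate buffer pH 7.6 were incubated with compounds for 15 min at room temperature. The reaction was started with 10 nM Photinus pyralis luciferase and luminescence read after 5 min. Percent inhibition was fitted to a 4-parameter Hill equation.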

Test [3] is described as follows: Primary fluorescence-based thiol-reactive (MSTI) qHTS assay for identification of artifact compounds. (AID 1845221). Also: nearly all actives have a fitted effect of over 65% in size. Also: potency is read from the fitted curve at half-maximal effect.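 As to activity change, negative = thiol reactive: thiol-reactive compounds lower the probe fluorescence signal.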 Particulars: MSTI thiol-reactivity probe, 1 h; series mostly up to 53.8 µM. In a few lines:
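Curve-fitted percent inhibition (4-parameter Hill) derived from fluorescence, Ex 525/Em 598 nm, scaled with Acetyl-MSTI and MSTI; 1 h incubation at room temperature.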

Test [4] relates to Nanoluciferase (engineered Oplophorus gracilirostris luciferase). The test is described as follows: Primary Nanoluciferase (NLuc) qHTS assay for identification of artifact compounds. (AID 1845222).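 Also: 0% = DMSO and -100% = no enzyme.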 Particulars: NLuc-conditioned medium, Nano-Glo luminescence, 5 min; series mostly up to 54.1 µM. In a few lines: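 Diluted conditioned medium from NLuc-expressing S16 cells treated with compounds for 15 min at room temperature, then Nano-Glo substrate added; luminescence read after 5 min. Percent inhibition versus no-enzyme and DMSO controls fitted to 4-parameter Hill equation.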

Test [5] is described as follows: Primary redox qHTS assay for identification of artifact compounds. (AID 1845223).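 Also: 0% = DMSO and 100% = reference compound.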 Particulars: Amplex Red/HRP redox cycling with DTT, fluorescence; series mostly up to 53.8 µM. The procedure, abridged:
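Amplex Red (25 uM) and HRP (250 mU/mL) in HBSS, with compounds for 15 min, then 250 uM DTT for 30 min, room temperature, dark. Fluorescence 525/598 nm read; normalized to DMSO and 10 uM DA3003; Hill fit.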

In test [6] the target is Glutathione peroxidase 1 (Homo sapiens) (UniProt P07203). The test is described as follows: Primary qHTS Assay for Inhibitors of Recombinant Selenoprotein Glutathione Peroxidase 1 (GPX1) (AID 1845191). Also: % is scaled to controls: 0 for no effect and ±100 for the full control effect; nearly all actives have a fitted effect of over 65% in size. Particulars: recombinant GPX1, GR-coupled NADPH fluorescence, 15 min; series mostly up to 27.7 µM. In a few lines:
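GR-coupled assay: compounds preincubated 30 min at room temperature with GPX1, then reaction started with CHP; final 10 nM GPX1, 1 mM GSH, 0.5 mM CHP, 0.5 mM NADPH, 100 nM GR, 0.01% BSA, pH 7.5 Tris buffer. NADPH fluorescence (340/450 nm) read at 0 and 15 min.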

Chain of Phospholipid hydroperoxide glutathione peroxidase GPX4 (Homo sapiens) (P36969 whole entry, looked up): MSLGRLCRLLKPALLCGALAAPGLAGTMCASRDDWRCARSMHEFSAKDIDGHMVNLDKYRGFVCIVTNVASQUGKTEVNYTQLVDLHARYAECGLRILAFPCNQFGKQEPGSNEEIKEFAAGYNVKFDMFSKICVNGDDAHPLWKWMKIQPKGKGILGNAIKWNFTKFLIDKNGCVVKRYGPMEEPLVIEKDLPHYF
Chain of Glutathione peroxidase 1 (Homo sapiens) (P07203 whole entry, looked up): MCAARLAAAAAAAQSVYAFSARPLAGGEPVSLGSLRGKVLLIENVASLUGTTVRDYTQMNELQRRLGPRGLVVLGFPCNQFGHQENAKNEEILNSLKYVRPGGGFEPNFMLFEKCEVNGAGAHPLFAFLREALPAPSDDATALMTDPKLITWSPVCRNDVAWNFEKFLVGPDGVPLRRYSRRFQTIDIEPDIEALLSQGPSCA

Consider `CCOC(=O)C(CCc1ccccc1)NC(C)C(=O)N1Cc2ccccc2CC1C(=O)O` (stereo unspecified), for which the Potency result in test [1], in test [2], in test [3] and in test [4] was “inactive” in each case.
For `C=Cc1cc2oc(-c3ccc(O)c(F)c3)nc2cc1O`, the Potency result in test [4] and in test [5] was “inactive” in each case.
As to `CC1(C)C2CC[C@]3(C)C(C(=O)C=C4[C@H]5C[C@@](C)(C(=O)O)CC[C@]5(C)CC[C@]43C)[C@@]2(C)CC[C@@H]1O` (stereo partly specified), the Potency entry in test [1], in test [2], in test [3], in test [4] and in test [5] was “inactive” each time.
For `C[C@@H]1O[C@@H](OC2C(O[C@H]3[C@H](O[C@H]4CC[C@@]5(C)C(CC[C@]6(C)C5CC=C5C7CC(C)(C)CC(O)[C@]7(C)CC[C@]56C)C4(C)C)O[C@H](C(=O)O)[C@@H](O)[C@@H]3O)OC(CO)C(O)C2O)[C@H](O)[C@H](O)[C@H]1O` (stereo partly specified), the Potency result in test [1] was “inactive”. In addition, the activity change, negative = inhibition in test [2] is 2.46% [at 11.6 µM]. Moreover, the activity, negative = inhibition in test [4] was 0% [at 11.6 µM]. In addition, the redox activity (% of DA3003) in test [5] was 6.57% [at 11.5 µM].
Take `CN(C)CCC[C@]1(c2ccc(F)cc2)OCc2cc(C#N)ccc21`: the Potency result in test [1], in test [2], in test [3], in test [4] and in test [5] was “inactive” in each case.
Regarding `CCc1cccc2c3c([nH]c12)[C@@](CC)(CC(=O)O)OCC3`, the Potency entry in test [1], in test [2], in test [4] and in test [5] was “inactive” each time.
On to `CCOC(=O)C(CCc1ccccc1)NC1CCCN2CCCC(C(=O)O)N2C1=O` (stereo unspecified), for which the Potency result in test [1], in test [2], in test [3] and in test [4] was “inactive” throughout.
For `CC(C)(Oc1ccc(-c2nc3cc(Cl)ccc3s2)cc1)C(=O)O`, the Potency entry in test [6] and in test [5] was “inactive” throughout. Besides, the Potency in test [2] was 2390 nM (active).
Turning to `O=C(NC1Cc2ccccc2N(C[C@@H](O)CO)C1=O)c1cc2cc(Cl)sc2[nH]1` (stereo partly specified), the Potency result in test [1], in test [2], in test [3], in test [4] and in test [5] was “inactive” throughout.
As to `CC(C)=CCC[C@](C)(O[C@@H]1O[C@H](CO[C@@H]2OC[C@H](O)[C@H](O)[C@H]2O)[C@@H](O)[C@H](O)[C@H]1O)[C@H]1CC[C@]2(C)[C@@H]1[C@H](O)C[C@@H]1[C@@]3(C)CC[C@H](O[C@@H]4O[C@H](CO)[C@@H](O)[C@H](O)[C@H]4O[C@@H]4O[C@H](CO)[C@@H](O)[C@H](O)[C@H]4O)C(C)(C)[C@@H]3CC[C@]12C`, the Potency entry in test [1], in test [2], in test [3], in test [4] and in test [5] was “inactive” in each case.
Regarding `CCc1nnc(NS(=O)(=O)c2ccc(NC(=S)NC(=O)/C=C/c3ccc(F)cc3)cc2)s1`, the Potency entry in test [1], in test [2] and in test [4] was “inactive” each time.
As to `Cc1ccc2[nH]c(=O)c(C3=NN(C(=O)CCC(=O)O)C(c4ccc(Br)cc4)C3)c(-c3ccccc3)c2c1` (stereo unspecified), the Potency entry in test [1], in test [2], in test [4] and in test [5] was “inactive” each time.
Turning to `COC(O)(CC(C)C)C1Oc2cc(C)[nH]c(=O)c2O1` (stereo unspecified), the Potency result in test [1], in test [2], in test [3], in test [4] and in test [5] was “inactive” each time.
With `Cc1cc(C)c2nc(-c3ccccn3)cc(C(=O)Nc3ccc(S(=O)(=O)Nc4onc(C)c4C)cc3)c2c1`, the Potency result in test [6], in test [4] and in test [5] was “inactive” throughout.
In the case of `CCC(C)/C=C(C)/C=C/C1=CC2=CC(=O)C(C)(O)C(OC(C)=O)C2CO1` (stereo unspecified), the Potency entry in test [6], in test [2] and in test [4] was “inactive” throughout.
As to `Cc1ccccc1N1CCN(S(=O)(=O)C[C@]23CC[C@H](C[C@@H]2NC(=O)[C@@H](N)CCS(C)(=O)=O)C3(C)C)CC1`, the Potency result in test [1], in test [2], in test [4] and in test [5] was “inactive” in each case.
Consider `CCCCS(=O)(=O)NC(Cc1ccc(OCCCCC2CCNCC2)cc1)C(=O)O` (stereo unspecified), for which the Potency result in test [1], in test [2], in test [3], in test [4] and in test [5] was “inactive” in each case.
Regarding `COc1cc(Nc2ccc([N+](=O)[O-])cc2C(=O)O)cc2ccccc12`, the Potency result in test [1] and in test [2] was “inactive” in each case. Further, in test [3], the Potency was 670 nM (active).
As for `C[C@@H]1CC[C@]2(C(=O)O[C@@H]3O[C@H](CO[C@@H]4O[C@H](CO)[C@@H](O[C@@H]5O[C@@H](C)[C@H](O)[C@@H](O)[C@H]5O)[C@H](O)[C@H]4O)[C@@H](O)[C@H](O)[C@H]3O)CC[C@]3(C)C(=CCC4[C@@]5(C)C[C@@H](O)[C@H](O)[C@@](C)(CO)C5CC[C@]43C)C2[C@H]1C` (stereo partly specified), in test [1], the Potency entry was “inactive”. Moreover, the activity change, negative = inhibition in test [2] is 3.24% [at 11.6 µM]. In addition, the activity change, negative = thiol reactive in test [3] is 329% [at 11.5 µM]. The activity, negative = inhibition in test [4] was 0% [at 11.6 µM]. Besides, the redox activity (% of DA3003) in test [5] is 3.39% [at 11.5 µM].
With `CC1(C)CC[C@]2(C(=O)O)CC[C@]3(C)C(=CCC4[C@@]5(C)CC[C@H](O)C(C)(C)C5CC[C@]43C)C2C1` (stereo partly specified), the Potency entry in test [1], in test [2], in test [3], in test [4] and in test [5] was “inactive” in each case.
Take `CCCSc1nc(NC2CC2c2ccc(F)c(F)c2)c2nnn(C3CC(OCCO)C(O)C3O)c2n1` (stereo unspecified): the Potency entry in test [1], in test [2], in test [3], in test [4] and in test [5] was “inactive” each time.
